Laboratory results taken from ChEMBL document CHEMBL3433997, “St. Jude Leishmania screening dataset” (2016).
Several values for one entry are separate records, joined by “and”; a condition that tells them apart may be missing. Equal entries are not always repeated.

Experiments:
Format in all cases: functional
[1] = target: Solute carrier family 2, facilitated glucose transporter member 1 (Homo sapiens) (UniProt P11166); experiment: ST_JUDE_LEISH: Cytotoxicity at 2uM final concentration against transgenic Leishmania Mexicana promastigotes LmGLUT1 that are glucose transport deficient and complemented with the human glucose transporter GLUT1. Activity is measured by DNA content using SYBR green in vitro
[2] = target: Hexose transporter 1 (Plasmodium falciparum) (UniProt O97467); experiment: ST_JUDE_LEISH: Cytotoxicity at 2uM final concentration against transgenic Leishmania Mexicana promastigotes LmPfHT that are glucose transport deficient and complemented with the Plasmodium falciparum hexose transporter. Activity is measured by DNA content using SYBR green in vitro
[3] = target: Glucose transporter (Leishmania mexicana) (UniProt O61059); experiment: ST_JUDE_LEISH: Cytotoxicity at 2uM final concentration against transgenic Leishmania Mexicana promastigotes LmGT2 that are glucose transport deficient and complemented with the L. Mexicana glucose transporter 2. Activity is measured by DNA content using SYBR green in vitro

Sequence of Solute carrier family 2, facilitated glucose transporter member 1 (Homo sapiens) (P11166 whole entry): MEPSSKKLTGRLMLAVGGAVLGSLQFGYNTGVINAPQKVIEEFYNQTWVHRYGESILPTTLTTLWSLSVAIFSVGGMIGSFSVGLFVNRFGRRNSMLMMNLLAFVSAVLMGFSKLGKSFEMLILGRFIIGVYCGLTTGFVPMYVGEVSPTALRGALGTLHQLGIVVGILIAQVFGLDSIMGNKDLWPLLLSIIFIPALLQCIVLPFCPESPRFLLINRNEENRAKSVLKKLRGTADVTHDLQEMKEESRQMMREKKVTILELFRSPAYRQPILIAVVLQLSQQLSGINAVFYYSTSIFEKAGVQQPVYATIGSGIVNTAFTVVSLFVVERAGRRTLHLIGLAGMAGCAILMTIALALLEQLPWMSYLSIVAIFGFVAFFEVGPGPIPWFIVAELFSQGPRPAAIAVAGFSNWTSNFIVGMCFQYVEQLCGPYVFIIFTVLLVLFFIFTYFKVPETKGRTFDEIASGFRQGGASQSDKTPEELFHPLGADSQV

| Compound | inhibition [1] | inhibition [2] | inhibition [3] |
| --- | --- | --- | --- |
| CC(C)c1ccc(NC(=O)c2ccc(C(=O)NC3CCN(Cc4ccccc4)CC3)cc2)cc1 | 1.09% | 2.91% | -1.3% |
| CCc1cn2c3c(cc(C(=O)N[C@@H](Cc4ccccc4)[C@H](O)CNCc4ccc(C)cc4)cc13)N(C)S(=O)(=O)CC2 | -0.24% | 1.57% | 0.38% |
| O=C1Nc2cccc3c2C1(CCCCN1CCC(c2cc4ccncc4[nH]2)CC1)CCC3 (stereo unspecified) | -0.19% and 8.55% | 0.01% and 8.94% | -0.84% and 8.48% |
| COc1ccc(OC)c(CC2c3ccc(Br)c(O)c3CCN2C)c1 (stereo unspecified) | 1.36% | 1.41% | 2.33% |
| C[C@H](NC(=O)[C@H](CCCCNC(=O)OC(C)(C)C)NC(=O)OC(C)(C)c1ccc(-c2ccccc2)cc1)C(=O)OCc1ccccc1 | 3.8% | 3.27% | 1.84% |
| COc1ccc2nccc([C@@H](O)CN3CCC(NCc4cc5cccnc5[nH]4)CC3)c2n1 | 15.5% | 14.9% | 3.26% |
| CC1(C)N=C(N)N=C(N)N1c1ccc2ccccc2c1 | 3.26% | 3.3% | 4.01% |
| Cc1cc2nc(-c3ccc(C(=O)NCc4cccc(F)c4)cc3)[nH]c2cc1C | -0.23% | 0.73% | -1.73% |
| COc1ccccc1CNC(=O)c1cc(Br)cc(N2CCN(c3ccncc3)CC2)c1 | 1.71% | 2.47% | 0.83% |
| COC(=O)c1cccc(CNCc2cccc(-c3cccc(-c4nc5cc(F)ccc5[nH]4)c3)c2)c1 | 5.23% | 5.92% | 4.97% |
| CCc1n[nH]c(C(=O)Nc2cccc(N3CCCC3)c2)c1C | 0.38% | 1.73% | -1.36% |
| Cc1cc(Nc2ccccc2)nc(Nc2ccccc2C)n1 | 5.24% | 4.32% | 0.47% |
